Only some compounds are listed: those with a hit (about 3.9% of all), similar ones and a draw of the others.
BoNT A protease: BoNT/A light chain protease inhibitors, primary screen, biochemical, flow cytometry, MLPCN library; Botulinum neurotoxin type A light chain protease (Clostridium botulinum A str. ATCC 3502); inhibition, % at 10 µM; hit rate 0.17% among 360,000; multiplex microsphere protease substrate cleavage; note: plate controls were buffer without enzyme for full effect and enzyme alone for no effect
CCHF vOTU inh: CCHFV vOTU protease inhibitors, primary screen, biochemical, Pep-AMC substrate, fluorescence. Crimean-Congo hemorrhagic fever virus L polyprotein viral ovarian tumor (vOTU) protease …. inhibition, % at 11.5 µM. hit rate 0.55% among 370,000; in the data active = inhibition above about 30%; note: 0% = vehicle wells with enzyme and 100% = no enzyme wells
Anthrax LF prot: Bacillus anthracis LF protease inhibitors, primary screen, biochemical, multiplex microsphere, MLPCN library; Lethal factor (Bacillus anthracis), P15917; multiplex microsphere protease cleavage assay; inhibition, % at 10 µM; hit rate 0.12% among 360,000; AID 588501, 2011; note: plate controls were buffer without enzyme for full effect and enzyme alone for no effect
Autofluor counter: counter-screen for toxin protease inhibitors: compound fluorescence; compound autofluorescence counterscreen, microsphere flow cytometry; hits give high values; fluorescence intensity (concentration not given with the values); hit rate 3.1% among 360,000; AID 624483; in the data active = fluorescence intensity above about 16000; inconclusive = no clear call, values can overlap the other calls
3CLpro inhibitor: SARS-CoV 3CLpro protease inhibitors, primary screen, biochemical, quenched FRET; inhibition, % at 6 µM; Replicase polyprotein 1ab (Severe acute respiratory syndrome coronavirus), P0C6X7; AID 1706, 2009; recombinant SARS-CoV 3CLpro, quenched FRET peptide cleavage; hit rate 0.14% among 290,000; in the data active = inhibition above about 12%
BoNT-F LC inh: BoNT/F light chain protease inhibitors, primary screen, biochemical, flow cytometry, MLPCN library. Botulinum neurotoxin type F light chain protease (Clostridium botulinum). Multiplex microsphere protease cleavage assay. hit rate 0.22% among 360,000. inhibition, % at 10 µM. AID 588497, 2011; in the data active = inhibition above about 35%, passing the limit was not always enough; inconclusive = no clear call, values can overlap the other calls; note: plate controls were buffer without enzyme for full effect and enzyme alone for no effect
Active calls of the source: *; ? = inconclusive; . = no result shown. Cut-off read from the data, not from the text of the source, unless noted: active = inhibition above about 30%; inconclusive = no clear call, values can overlap the other calls; inactive = below that.

SMILES	BoNT A protease	CCHF vOTU inh	Anthrax LF prot	Autofluor counter	3CLpro inhibitor	BoNT-F LC inh
COc1ccccc1CNC(=O)NCCCN1CCN(c2ccc(F)cc2)CC1	.	-1	.	.	.	.
CCOC(=O)c1c(NC(C)=O)sc2c1CCN(Cc1ccccc1)C2	0	-2	-6	5686	-2	4
COc1ccc(-c2c(C)nn(-c3ccccc3)c2N)cc1OC	-1	-7	-3	8940	-4	-4
CN1CCN(S(=O)(=O)c2ccc(-c3ccc(Cl)cc3)cc2)CC1	-1	10	1	20018*	2	-5
CCOC(=O)C(NC(=O)CC(C)C)(Nc1cc(C)on1)C(F)(F)F (stereo not given)	-2	-5	-2	22923*	-8	-1
O=C(CN1C(=O)COc2ccccc21)NCc1ccc(C(=O)O)cc1	1	-4	1	22844*	-2	2
COc1ccc(N2C(=O)CC(n3cnc4ccccc43)C2=O)cc1 (stereo not given)	?	-1	1	22109*	7	1
CCOC(=O)Nc1ccc(S(=O)(=O)N2CCC(c3nc4ccccc4[nH]3)CC2)cc1	0	-8	2	2803	.	5
O=C(Nn1c(-c2ccccc2)nc2ccccc2c1=O)C1CCC1	4	6	1	21456*	9	4
Cc1csc(NC(=O)C2CCC(C)(C(=O)O)C2(C)C)n1 (stereo not given)	-3	-9	-1	20359*	4	-4
COc1ccc(C(C(=O)NC(C)(C)C)N(C(=O)CCC(=O)Nc2cc(C)on2)c2cccc(F)c2)cc1 (stereo not given)	0	2	1	5373	1	-4
Cc1cc(OC2CCCCC2)nc(-c2ccccc2O)n1	?	-2	-4	22117*	-4	-4
COc1ccc(CN(CC2CCCO2)C(=O)c2cc3sccc3n2C)c(OC)c1 (stereo not given)	0	12	2	2075	4	-9
Cc1nc2nc(-c3cccnc3)[nH]n2c(=O)c1Cc1ccccc1	2	2	0	20663*	3	3
Clc1ccc(CNCCC2=CCCCC2)cc1	?	-12	-2	17461*	2	-16
COC(=O)c1cn(N(C)c2ncc(C(F)(F)F)cc2Cl)c(=O)c2ccccc12	-1	-4	-4	2383	-3	3
C=CCOc1c(CNc2ccc(C(=O)O)cc2)cccc1OCC	?	-2	0	19846*	3	9
Cc1nc2ccc(NC(=O)c3ccccc3)cc2c(=O)n1Cc1ccc(F)cc1	0	-9	-5	3887	.	-3
CC1(C(=O)O)CCC(C(=O)Nc2ccc3ccccc3c2)C1(C)C (stereo not given)	1	-3	2	22940*	-3	0
Cc1nn(Cc2ccccc2)c(C)c1NC(=O)c1cc(-c2ccco2)on1	2	7	2	20385*	-2	0
Cn1c(SCC(=O)Nc2ccccc2-c2ccccc2)nnc1-c1ccco1	-1	-10	-4	16441*	3	-2
C=CCN1C(=O)/C(=C/c2ccccc2)S/C1=N/c1nccs1	0	9	-2	6979	4	-6
CCCCn1c(SCC(=O)Nc2cc(C)[nH]n2)nc2ccsc2c1=O	5	-2	-3	18853*	1	2
CC(NC(=O)c1ccco1)c1cccc2ccccc12 (stereo not given)	1	-4	0	22307*	-6	2
CCCNC(=O)Cn1nc(C(F)(F)F)cc1C	-1	-15	1	3191	2	-1
SMILES	BoNT A protease	CCHF vOTU inh	Anthrax LF prot	Autofluor counter	3CLpro inhibitor	BoNT-F LC inh
CCCc1cc(N2CCCC(C(=O)Nc3cc(Cl)ccc3OC)C2)n2ncnc2n1 (stereo not given)	?	-15	1	16461*	3	0
Cc1noc(NS(=O)(=O)c2ccc(NC(=O)CSc3nnc(-c4ccccc4)n3C3CCCCC3)cc2)c1C	-1	-2	-4	22405*	0	0
O=C(NC1CCCC1)c1sc(=S)n2c1[nH]c(=O)c1ccccc12	-1	-3	2	9563	10	-7
CCn1cc([N+](=O)[O-])c(C(=O)Nc2nc(-c3ccc(C)cc3)c(C)s2)n1	-1	.	-1	16716*	-3	-6
CCN(CC)C(=O)Oc1ccccc1NC(C)=O	?	3	0	20729*	0	-4
CCOC(=O)CC(/C(C)=N\O)c1ccccc1 (stereo not given)	-5	13	1	21192*	-2	-5
Cc1cccc(-c2nnc3sc(-c4ccccc4C)nn23)c1	-1	-6	-4	16434*	-5	-4
CCCCn1nnnc1NCc1ccc(N(CC)CC)cc1	-2	16	-4	23951*	3	-3
Cc1nn(Cc2ccc(Cl)cc2)c(C)c1NC(=O)c1cc(-c2ccc3c(c2)OCO3)on1	-2	-6	-4	10100	-1	-9
Nc1cc(N2CCCCC2)c([N+](=O)[O-])cc1Cl	1	-5	0	10319	-3	-4
CCc1ccc(S(=O)(=O)NCc2cccs2)cc1	1	2	2	5482	2	1
O=C(CSCc1ccc(F)cc1)N1CCN(c2ccc(F)cc2)CC1	1	10	-1	10897	0	2
CCC1CCCCN1C(=S)NN=C(C)c1ccccn1 (stereo not given)	.	5	.	.	.	.
Cc1cc(N/N=C/c2ccc(O)cc2O)nc(N2CCOCC2)n1	-1	14	-2	4947	0	-6
COc1ccc2nc(NC(=O)C(NS(=O)(=O)c3cccs3)C(C)C)sc2c1 (stereo not given)	-4	1	-3	21430*	-4	-6
Cn1cc(C(=O)Nc2ccc(C#N)cc2)c2ccccc2c1=O	-2	-9	1	3482	-2	-6
Cc1ccc(C)c(N(CC(=O)NC(C)(C)C)C(=O)CNC(=O)c2cccs2)c1	0	-9	-6	4045	1	-9
O=C(NNc1ccccc1[N+](=O)[O-])Nc1ccccc1	?	.	0	20435*	3	-1
CCOc1cccc(C(=O)N/N=C/c2coc3ccccc3c2=O)c1	0	0	-3	5367	2	4
Cc1cc(C)cc(NC(=O)CSc2nnc(-c3ccccc3Br)o2)c1	1	6	-2	21943*	-3	1
C=CCN1C(=O)C2(/C(=C(\O)c3ccc4c(c3)OCCO4)C(=O)C(=O)N2CCCOC)c2ccccc21 (stereo not given)	0	.	0	23166*	-2	-2
CCOc1ccc(CNC(=O)CCSCc2ccccc2F)cc1OC	0	-8	-7	3287	0	-4
CCCCNC(=O)CCCCCn1c(=O)[nH]c2cc(OC)c(OC)cc2c1=O	?	-7	-11	19264*	3	-1

Source: PubChem BioAssay
